Experimental findings from PubChem BioAssay AID2546 (National Center for Advancing Translational Sciences (NCATS), 2010) are described below.

Structures are written as SMILES. Values joined by “and” are separate entries in the source; they are usually repeats but may differ in a detail not shown here. Equal values may be shown once. Out of some 310,000 compounds screened, about 11,000 (3.5%) were called active. Roughly 8% stayed inconclusive and do not appear here. Calls follow the shape of the dose curve; as a rule, active = well fitted inhibition curve with a large enough effect; inconclusive = small, poorly fitted or top-dose-only effect, or effect the other way; inactive = flat fitted curve, though single readings scatter. The entries come from a sample that favours actives as a whole. Where a call stands in place of a potency, no number is given.
Potency is read from the fitted curve at half-maximal effect.

The nature of this test: VP16 counterscreen qHTS for inhibitors of ROR gamma transcriptional activity.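 Also: Gal4-VP16 expression switched on by copper sulfate through the metallothionein promoter; nearly all actives have a fitted effect of over 50% in size.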 The settings on record: Drosophila S2 Gal4-VP16 UAS-luciferase, luminescence, 20 h; series mostly up to 53.6 µM. The text has this: NIH Molecular Libraries Probe Production Network [MLPCN]
NIH Chemical Genomics Center [NCGC]
Assay Provider: Dan Littman, New York University
The retinoic acid-related orphan receptor (ROR) gamma is a transcription factor that has a central role in the differentiation of Th17 cells, a subset of T helper cells that secrete the inflammatory cytokines IL-17, IL-17F, and IL-22. Th17 cells have been implicated in graft versus host disease, autoimmune disease and asthma. ROR gamma is induced in naive T helper cells in the presence of TGF-beta combined with IL-6, IL-21, or IL-23, and thereafter directs the expression of the Th17 lineage cytokines. To identify nonspecific inhibitors, a Drosophila Schneider cell line was stably transfected with two vectors: a gene expressing a fusion of the Gal4 DNA binding domain and VP16 transactivation domain under the control of the metallothionine promoter and a Photinus luciferase reporter regulated by the Gal4 binding site enhancer, UAS. […] Small molecule inhibitors that inhibit components common to the RORgt and VP16 assays, such as the Gal4 DNA binding domain or the UAS luciferase reporter, will be active in both assays and thus scored as nonspecific.
For screening, 600 cells in 4 uL/well were dispensed into white solid 1536-well plates (Grenier) using a solenoid-based dispenser. Following transfer of 23 nL compound or DMSO vehicle by a pin tool, the plates were incubated 1 hr at ambient temperature, and 1 uL/well copper sulfate (700 uM final concentration) was added. The plates were centrifuged 15 s at 1000 RPM and incubated 20 hr at ambient temperature. After addition of 1.5 uL Photinus luciferase detection reagent, the plates were incubated 10 min at ambient temperature and then read by a ViewLux (Perkin Elmer) to detect luminescence.
(In general: The purpose of a counterscreen is to sort out artefacts and off-target activity.)
For `COc1ccc(C(=O)NC2CCN(C(=S)NCCc3ccccc3)CC2)cc1`, the Potency entry was “inactive”. On to `COc1cc(-n2c(C)nc3cc(C(=O)NCc4ccco4)ccc32)cc(OC)c1OC`, for which the Potency result was “inactive”. As for `O=C(Nc1ccc(N2CCCC2=O)cc1)c1cncc(Br)c1`, the Potency entry was “inactive”. For the compound `COc1cc(CNCc2ccc3c(c2)OCO3)c([N+](=O)[O-])cc1OC`, the Potency result is “inactive”. To `O=C1CCN(CCc2ccccc2)CCN1CCOc1ccccc1` belongs “inactive”; to `COc1cc(/C=N/Nc2nc3ccccc3s2)ccc1O`, “inactive”. Then `CCCOc1ccc(-c2c(C(=O)N/N=C/c3ccco3)nnn2-c2nonc2N)cc1`, with 15.8 µM (active); and `Cc1cc(N/N=C/c2ccccc2F)c2ccccc2n1`, with “inactive”.

As to `O=C(NCCOc1ccccc1)c1ccccc1`, the Potency entry is “inactive”. Then `CS(=O)(=O)N1CCN(CC(=O)NC2CCCC2)CC1`, with “inactive”; and `Cc1oc(-c2ccccc2F)nc1CS(=O)CC(=O)NCCN1CCCCC1C` (stereo unspecified), with “inactive”. Then `O=C(OC1CCOC1=O)c1ccc(-c2nc3ccccc3s2)s1` (stereo unspecified), with 1 µM (active). Then `CCCn1c(CCNc2nc(-c3ccc(OC)cc3)cs2)nc2ccccc21`, with “inactive”; and `O=C(NNC(=S)Nc1ccccc1)c1cccc(S(=O)(=O)N2CCOCC2)c1`, with “inactive”.

`COC(=O)c1ccc(CN2CCCC(C(=O)Nc3cccc(-n4cnnn4)c3)C2)cc1` (stereo unspecified): the Potency entry was “inactive”. To `Cc1cccc(C)c1NC(=O)N1CC(C)OC(C)C1` (stereo unspecified) belongs “inactive”; to `C(=N\Nc1ccc2ccccc2n1)/c1ccc2c(c1)OCO2`, 14.1 µM (active); to `Cc1cccc(C(=O)NNC(=O)c2cccc([N+](=O)[O-])c2)c1`, “inactive”. Consider `CCc1ccc(Oc2coc3cc(O)ccc3c2=O)cc1`, for which the Potency result was “inactive”. Take `CCOc1ccccc1N=C1NC(=O)CS1`: the Potency entry was “inactive”. To `CC(Oc1ccc(Br)cc1Br)C(=O)NC1CCCC1` (stereo unspecified) belongs “inactive”; to `COC(=O)C1(O)CC(C(C)C)=NN1C(=O)c1ccc(Cl)cc1` (stereo unspecified), “inactive”. Then `O=C(Nc1ccc(Br)cc1)c1cc(S(=O)(=O)Nc2ccccn2)ccc1Cl`, with “inactive”; and `O=[N+]([O-])c1cc([N+](=O)[O-])c(Oc2cc(F)cc(F)c2F)cc1NN1CCCCC1`, with “inactive”. To `O=C1C=CC(=O)N1c1ccc(N2CCCCC2)cc1` belongs 8.91 µM (active); to `COc1ccc(OC)c(CCNC(=O)CCn2ccc3cc(S(=O)(=O)N4CCCC4)ccc32)c1`, “inactive”.

Consider `CCOc1ccccc1N1C(=O)CC(Sc2nccc(C)n2)C1=O` (stereo unspecified), for which the Potency was 17.8 µM (active). To `CC1(C)Cc2c(cnn2-c2cccc(F)c2)C(NC(=O)c2cc[n+]([O-])cc2)C1` (stereo unspecified) belongs “inactive”.

Take `O=S(=O)(c1ccc(Cl)cc1)c1nc(-c2ccco2)oc1N1CCCCC1`: the Potency entry is “inactive”.

Consider `Cc1occc(=O)c1OCc1ccc(F)cc1`, for which the Potency result was “inactive”. For `CCc1nnc(NC(=O)C2CCCN2S(=O)(=O)c2ccccc2)s1` (stereo unspecified), the Potency result is “inactive”. Then `COc1ccc(-c2nn(-c3ccccc3)cc2/C=N/Nc2ccccn2)cc1OC`, with 8.91 µM (active); and `CC(=O)Nc1ccc(-c2nc3ccccc3o2)cc1`, with “inactive”; and `COc1cc2c(cc1OC)C(c1cccc([N+](=O)[O-])c1)=NCC2`, with “inactive”. On to `COC(=O)C(C)Sc1nc2c(c(=O)n(C)c(=O)n2C)n1Cc1cccc(C)c1` (stereo unspecified), for which the Potency result was “inactive”.

Take `CC(C)OCCCNC(=O)CN1C(=O)/C(=C/c2ccccc2F)Oc2ccccc21`: the Potency result is “inactive”. Then `Cc1cccc(N=C2NN=C(c3c[nH]c4ccccc34)CS2)c1`, with 7.94 µM (active). To `O=C(c1cccnc1)N1CCN(S(=O)(=O)c2cccs2)CC1` belongs “inactive”; to `Cc1cc(C)n(CCNS(=O)(=O)c2ccc(Cl)cc2)n1`, “inactive”. Then `Oc1c(Cl)cc(Cl)c(Cl)c1Cc1c(O)c(Cl)cc(Cl)c1Cl`, with 3.16 µM (active) and 7.08 µM (active) and 3.98 µM (active); and `Cc1csc(=NC(=O)c2ccccc2)n1CCO`, with “inactive”; and `CC(C)c1ccc(C2C(C(=O)c3ccco3)=C(O)C(=O)N2CC2CCCO2)cc1` (stereo unspecified), with “inactive”. For the compound `FC(F)(F)Oc1ccc(NC(=S)NCc2ccccc2)cc1`, the Potency is 11.2 µM (active). On to `COc1ccc(NC(=O)C(C)N2c3cccc4cccc(c34)S2(=O)=O)c(OC)c1` (stereo unspecified), for which the Potency result was “inactive”. To `COc1ccc(CCc2nc(-c3cccs3)no2)cc1` belongs “inactive”. To `Cc1cccc(NC(=O)NC(=S)NC(=O)c2ccccc2)c1` belongs 5.01 µM (active); to `CCCCN=C1N/C(=C\c2ccco2)C(=O)N1c1ccccc1`, “inactive”.

On to `COc1cccc(C(=O)NNC(=O)c2cccc(F)c2)c1`, for which the Potency result was “inactive”. Then `Cn1c(SCC(=O)N2CCCC2)nnc1-c1cccs1`, with “inactive”. Then `CCN(CC)CCn1c(/N=C/c2cc(Br)ccc2O)nc2ccccc21`, with 6.31 µM (active); and `CCC(C(=O)NCc1cccnc1)n1nc(C)c2sc3ccccc3c2c1=O` (stereo unspecified), with “inactive”; and `Cc1cccc(N2CCN(C(=O)CN(C)S(=O)(=O)c3ccc4c(c3)CCC(=O)N4)CC2)c1C`, with “inactive”. To `CC(NC(=O)C(=O)NN=C1CCC(C(C)(C)C)CC1)c1ccccc1` (stereo unspecified) belongs “inactive”; to `O=C(CC1CCCCC1)NCc1ccccc1`, “inactive”.

On to `O=C(O)C[C@@H]1NC(=O)[C@H](Cc2ccccc2)NC1=O`, for which the Potency result is “inactive”. To `COc1ccc(-c2nnc(NC(=O)CS(=O)(=O)c3ccc(Cl)cc3)o2)c(OC)c1` belongs “inactive”; to `CN1C(=O)CN2CCc3ccccc3C2c2cc(Cl)ccc21` (stereo unspecified), “inactive”; to `COc1ccccc1-c1nc(SC)n[nH]1`, “inactive”.

Take `COc1ccc(-n2nc(C(=O)NCC(=O)N3CCN(c4ccccc4OC)CC3)c3ccccc3c2=O)c(OC)c1`: the Potency entry is “inactive”. To `O=C(/C=C/Sc1ncn[nH]1)c1ccc(Cl)cc1` belongs 4.47 µM (active); to `CN(C)/N=C/c1cc(Cl)cc([N+](=O)[O-])c1O`, “inactive”; to `O=C(Nc1ccncc1)c1ccc(Cl)c([N+](=O)[O-])c1`, “inactive”.

With `Cc1cc(O)c(C(=O)/C=C/c2c(F)c(F)c(F)c(F)c2F)c(=O)o1`, the Potency entry is “inactive”.

As for `CC(C)(c1ccccc1)c1ccc(OCCN2CCCC2)cc1`, the Potency result is “inactive”. Then `COCn1c(COc2ccccc2)nc2ccccc21`, with “inactive”; and `Cc1nn(CC(=O)NCc2ccccn2)c(C)c1[N+](=O)[O-]`, with “inactive”.

For the compound `Cc1cc(=O)[nH]c(=S)[nH]1`, the Potency result was “inactive”.

Consider `Cn1cc(S(=O)(=O)Nc2ccc(Cl)cc2Cl)c(=O)n(C)c1=O`, for which the Potency entry was “inactive”.

In the case of `Oc1c(C=Nc2cccc3nsnc23)ccc2ccccc12`, the Potency result was “inactive”. Then `Cc1nn(Cc2ccc(C(=O)N3N=C(C(F)F)CC3(O)C(F)F)cc2)c(C)c1[N+](=O)[O-]` (stereo unspecified), with 10 µM (active); and `CCOc1ccc(-n2c(SCC(=O)OC)nc3sc4c(c3c2=O)CCN(C)C4)cc1`, with “inactive”; and `Cc1ccc(CN2CCNC(=O)C2CC(=O)NCc2csc(C(C)C)n2)cc1` (stereo unspecified), with “inactive”. Then `CC(C)(C)c1ccc(Oc2ccc(N)cc2)cc1`, with 7.08 µM (active); and `CCCc1cc(-c2n[nH]c(=S)n2CC)c2ccccc2n1`, with “inactive”. Then `Fc1ccccc1/C=N/n1c(-c2cccnc2)n[nH]c1=S`, with “inactive”; and `Cc1nc2ccc(C(=O)O)cc2[nH]1`, with “inactive”; and `N#Cc1ccccc1S(=O)(=O)N1CCN(C(=O)c2cc(-c3ccccc3)nn2-c2ccccc2)CC1`, with “inactive”. Regarding `Cc1ccc(C(=O)Nc2nnc(C3=COCCO3)o2)cc1C`, the Potency was 0.282 µM (active). Then `CC(=N\NC(=O)c1cc(Br)ccc1O)/C(=N/O)C(=O)Nc1ccccc1`, with 11.2 µM (active). Regarding `CC(C)CC(=O)c1c[nH]c(C(=O)NCc2ccccc2)c1`, the Potency result was “inactive”. Then `COc1ccc(C(=O)Nc2ccc(N3CCC(C)CC3)cc2)cc1Br`, with “inactive”. To `CN(C)CCn1c(=S)[nH]c2ccc(Cl)cc2c1=O` belongs “inactive”; to `CS(=O)(=O)N1CCc2nc(-c3ccccc3)sc2C1`, “inactive”; to `Cc1ccc2nc(-c3ccc(NC(=O)c4cccnc4)cc3)oc2c1`, 1.26 µM (active). Then `CC(=O)N1c2ccc(S(=O)(=O)N3CCCC(C(=O)Nc4cccc(Cl)c4)C3)cc2CC1C` (stereo unspecified), with “inactive”; and `S=C(NCCc1ccccc1)Nc1ccccc1`, with 17.8 µM (active).

In the case of `COc1cccc(NC(=O)c2ccccc2N(Cc2ccccc2)S(C)(=O)=O)c1`, the Potency entry is “inactive”. To `COc1ccc(CNC(=O)CN(C(=O)c2csnn2)c2cnc3ccccc3c2)cc1` belongs “inactive”; to `COc1ccc(/C=N/NC(=O)c2ccccc2)cc1OS(=O)(=O)c1ccccc1`, “inactive”; to `Cc1ccc(-c2noc(C3CCCN(C(=O)c4cccc(Cl)c4)C3)n2)o1` (stereo unspecified), “inactive”. To `CCc1ccc(-c2nn(-c3ccccc3)cc2CSC(=N)N)cc1` belongs 20 µM (active); to `O=C1CSC(c2ccccc2)N1c1nc(-c2ccc(Cl)cc2Cl)cs1` (stereo unspecified), “inactive”; to `CCN1CCc2c(C#N)c(NCc3ccccc3)nc(NCCO)c2C1`, “inactive”.

On to `CCCCN(C)CCCNC(=O)c1cc(-c2cccs2)nc2ccccc12`, for which the Potency result was “inactive”. To `CSCCC(NC(=O)c1cc([N+](=O)[O-])cc([N+](=O)[O-])c1)c1nc2ccccc2[nH]1` (stereo unspecified) belongs 25.1 µM (active). To `O=C1C2CCCN2C(=O)N1CCCCN1CCN(c2cccc(C(F)(F)F)c2)CC1` (stereo unspecified) belongs “inactive”; to `Nc1nc(-c2ccccc2)cc(-c2ccccc2)n1`, “inactive”; to `CC(C)Oc1ccc(CCc2n[nH]c(=S)n2Cc2ccccc2)cc1`, 15.8 µM (active). For `COc1cccc(/C=N/NC(=O)c2cccc([N+](=O)[O-])c2)c1OS(=O)(=O)c1ccc(C)cc1`, the Potency result is “inactive”. To `COc1ccccc1N(C)C(=O)c1cc(S(=O)(=O)N2CCc3ccccc32)cn1C` belongs “inactive”; to `Cc1ccc(CSCC2Nc3ccc(C(=O)N4CCN(c5ccc(F)cc5)CC4)cc3NC2=O)cc1` (stereo unspecified), “inactive”.

`CC(=O)Oc1ccc(-c2cccc(C(=O)N3CCCCC3)c2)cc1`: the Potency entry is “inactive”. To `C=CC(=O)c1ccc2ccccc2c1` belongs 0.708 µM (active); to `COc1cccc(/C=C2\C=C(c3ccc(C)cc3)OC2=O)c1OC(C)=O`, “inactive”; to `Cn1c(CNC(=O)c2ccccc2F)nnc1SCc1ccc(F)cc1`, “inactive”. Then `COc1ccc(N2C(=O)CNC2=S)cc1`, with “inactive”.
